We go through 8 compounds from PubChem BioAssay (NCI).

About 83,000 compounds went through this panel and 20% of them were active in at least one assay; those are over-represented in the sample as a whole.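 Note: values are percent growth. 100 is the growth of untreated cells, values between 100 and 0 indicate rising inhibition; between -100 and 0 indicates cell death.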 Values without a mark were called inactive. The source made the active and inactive calls. Rule for the calls: active = growth percent below 10; inactive = the rest.

Some test systems named below: SK-MEL-2 melanoma; EKVX NSCLC; SN12C renal; UO-31 renal; TK-10 renal; ACHN renal; CAKI-1 renal; A498 renal; CCRF-CEM leukemia; MOLT-4 leukemia; SR leukemia; RPMI-8226 leukemia; OVCAR-8 ovarian; OVCAR-5 ovarian; OVCAR-4 ovarian; SK-OV-3 ovarian; IGROV1 ovarian; OVCAR-3 ovarian; HS 578T breast; NCI/ADR-RES ovarian.
Holding throughout (assay): NCI-60 one-dose screen, 48 h (100 = growth as untreated, 0 = no growth, -100 = all killed)
Conditions in all cases: 10 µM unless noted

Regarding `CCN1C(=O)N(CC)C2NNC(Sc3c(C(=O)O)c4ccccc4n(CC(C)C)c3=O)=NC21` (stereo not given), the growth in the test on SK-MEL-2 melanoma is 18.5%; in the test with EKVX NSCLC it was 38.5%; with SN12C renal it was 24.3%; in the test on UO-31 renal, 39.5%; in the test with TK-10 renal, 52.7%; in the test on ACHN renal, 28.7%. Besides, the growth with CAKI-1 renal was 46.1%; in the test on A498 renal it was 133%; in the test with CCRF-CEM leukemia it was 7.54% (active); with MOLT-4 leukemia it was 6.5% (active); with SR leukemia, 11.1%; with RPMI-8226 leukemia, 8.29% (active). For the same compound, the growth was 11.8% in the test with OVCAR-8 ovarian; 24.2% in the test with OVCAR-5 ovarian; 67% in the test on OVCAR-4 ovarian; 40.6% in the test with SK-OV-3 ovarian; 20% in the test on IGROV1 ovarian; 4% (active) with OVCAR-3 ovarian. Further, the growth is -2.68% (active) in the test on HS 578T breast and -27.6% (active) in the test with NCI/ADR-RES ovarian.
With `O=C(NC(=S)N1CCN(c2ncnc3c2cnn3-c2ccccc2)CC1)c1ccc(Br)cc1`, the growth was 87.4% in the test with SK-MEL-2 melanoma; 76.4% with EKVX NSCLC; 48.4% in the test with SN12C renal; 70.7% in the test on UO-31 renal; 127% in the test with TK-10 renal; 69.2% in the test with ACHN renal. Further, the growth is 47.8% in the test with CAKI-1 renal; 104% in the test on A498 renal; 81.2% in the test on CCRF-CEM leukemia; 81.5% with MOLT-4 leukemia; 14.1% in the test with SR leukemia; 83.4% in the test on RPMI-8226 leukemia. For the same compound, the growth is 47.4% with OVCAR-8 ovarian; 81.8% in the test on OVCAR-5 ovarian; 41.9% in the test on OVCAR-4 ovarian; 57% in the test on SK-OV-3 ovarian; 72.1% with IGROV1 ovarian; 89.6% in the test on OVCAR-3 ovarian. The results for the growth in the test on HS 578T breast and in the test with NCI/ADR-RES ovarian were 53.8% and 53.9%, respectively.
As to `O=C1c2cccc3c(N4CCN(Cc5ccccc5)CC4)ccc(c23)C(=O)N1c1cccc(-c2nn(-c3ccccc3)cc2-c2nc3ccccc3s2)c1`, the growth is 111% in the test on SK-MEL-2 melanoma; 98.6% in the test with EKVX NSCLC; 101% in the test with SN12C renal; 68.8% in the test on UO-31 renal; 120% in the test on TK-10 renal; 93.1% in the test on ACHN renal. In addition, the growth is 86.1% in the test on CAKI-1 renal; 125% in the test with A498 renal; 105% with CCRF-CEM leukemia; 113% in the test with MOLT-4 leukemia; 87.3% in the test on SR leukemia; 103% in the test with RPMI-8226 leukemia. Further, the growth is 115% in the test on OVCAR-8 ovarian; 107% in the test with OVCAR-5 ovarian; 105% with OVCAR-4 ovarian; 102% with SK-OV-3 ovarian; 89.5% in the test with IGROV1 ovarian; 102% in the test with OVCAR-3 ovarian. In addition, the growth in the test on HS 578T breast is 106%; in the test with NCI/ADR-RES ovarian it was 104%.
As to `Cc1ccc(C(=O)C[n+]2cccc3c4ccccc4ccc32)cc1`, the growth is 36.5% in the test with SK-MEL-2 melanoma; 28.9% in the test on EKVX NSCLC; 14.7% in the test on SN12C renal; 29.7% in the test with UO-31 renal; 41.3% in the test with TK-10 renal; 50.6% in the test with ACHN renal. For the same compound, the growth with CAKI-1 renal was 53.2%; with A498 renal it was 75.2%; in the test on CCRF-CEM leukemia it was 28.1%; with MOLT-4 leukemia, 14.4%; with SR leukemia it was 2.32% (active); with RPMI-8226 leukemia, 4.63% (active). Moreover, the growth is 22.5% with OVCAR-8 ovarian; 31.3% in the test on OVCAR-5 ovarian; 21.1% in the test on OVCAR-4 ovarian; 33.9% in the test on SK-OV-3 ovarian; 30.9% in the test with IGROV1 ovarian; 30.3% with OVCAR-3 ovarian. For the same compound, the figures for the growth in the test with HS 578T breast and in the test with NCI/ADR-RES ovarian were 27.6% and 80.9%, respectively.
For the compound `CCCn1c(NC(=O)c2cccc(C(N)=O)c2)nc2ccc(CN3CCCCC3)cc21`, the growth in the test with SK-MEL-2 melanoma is 105%; with EKVX NSCLC it was 103%; in the test on SN12C renal, 88%; in the test with UO-31 renal, 65.3%; in the test with TK-10 renal it was 99.3%; in the test on ACHN renal, 60.3%. Besides, the growth in the test on CAKI-1 renal was 50.2%; in the test with A498 renal, 159%; with CCRF-CEM leukemia, 96.4%; in the test on MOLT-4 leukemia, 98.9%; in the test with SR leukemia, 31.4%; in the test on RPMI-8226 leukemia it was 85.2%. Also, the growth with OVCAR-8 ovarian was 107%; with OVCAR-5 ovarian, 83.3%; in the test on OVCAR-4 ovarian, 98.5%; in the test with SK-OV-3 ovarian, 85.9%; in the test with IGROV1 ovarian it was 72.4%; with OVCAR-3 ovarian it was 112%. For the same compound, the growth in the test with HS 578T breast and in the test with NCI/ADR-RES ovarian was 111% throughout.
As to `COc1cc(C2CC(c3cc(OC)c(OC)c(OC)c3)=Nc3c(N)nc(N)nc3N2)ccc1Oc1nc(Nc2ccc(F)cc2)nc(N(C)C)n1` (stereo not given), the growth in the test with SK-MEL-2 melanoma is 82.7%; with EKVX NSCLC, 67.5%; with SN12C renal, 78.5%; in the test with UO-31 renal, 40.3%; in the test on TK-10 renal, 99.8%; in the test with ACHN renal it was 68.1%. In addition, the growth in the test with CAKI-1 renal was 52.3%; in the test with A498 renal, 118%; in the test with CCRF-CEM leukemia, 26.7%; in the test with MOLT-4 leukemia it was 6.97% (active); in the test with SR leukemia, -7.88% (active); in the test on RPMI-8226 leukemia it was 33.9%. Besides, the growth was 59% in the test on OVCAR-8 ovarian; 105% with OVCAR-5 ovarian; 49.2% in the test on OVCAR-4 ovarian; 107% in the test on SK-OV-3 ovarian; 70.8% in the test on IGROV1 ovarian; 74.2% with OVCAR-3 ovarian. The growth is 48.2% in the test on HS 578T breast and 66.4% with NCI/ADR-RES ovarian.
On to `COc1cc(-c2ccc3ncnc(N4CCc5ccc(Cl)cc54)c3c2)cnc1Cl`, for which the growth in the test with SK-MEL-2 melanoma was 54.2%; in the test with EKVX NSCLC it was 2.35% (active); in the test on SN12C renal, 26.9%; in the test with UO-31 renal, 5.14% (active); in the test with TK-10 renal, 29.5%; in the test with ACHN renal, 14.1%. For the same compound, the growth with CAKI-1 renal is 12.9%; in the test with A498 renal, -4.48% (active); in the test with CCRF-CEM leukemia, 12.2%; in the test on MOLT-4 leukemia it was 6.74% (active); in the test with SR leukemia, 12.3%; in the test on RPMI-8226 leukemia, -4.08% (active). Further, the growth in the test on OVCAR-8 ovarian was 37.1%; with OVCAR-5 ovarian it was 34.7%; with OVCAR-4 ovarian it was 33.3%; in the test with SK-OV-3 ovarian, 17.4%; with IGROV1 ovarian, -44.4% (active); in the test with OVCAR-3 ovarian it was 29.2%. Moreover, the results for the growth in the test on HS 578T breast and in the test with NCI/ADR-RES ovarian were 23.5% and 26.6%, respectively.
`COc1sc(/C=N/NC(=O)c2[nH]c3ccc(Br)cc3c2-c2ccccc2)cc1Br`: the growth is 15.4% in the test on SK-MEL-2 melanoma; 13.5% in the test on EKVX NSCLC; 5.93% (active) with SN12C renal; 31.1% in the test on UO-31 renal; 64.6% with TK-10 renal; 7.58% (active) with ACHN renal. The growth is 15.2% in the test with CAKI-1 renal; 134% in the test with A498 renal; 6.23% (active) in the test on CCRF-CEM leukemia; -2.1% (active) with MOLT-4 leukemia; 4.82% (active) with SR leukemia; 9.25% (active) with RPMI-8226 leukemia. Moreover, the growth is 12% in the test with OVCAR-8 ovarian; 0.79% (active) in the test on OVCAR-5 ovarian; 41.9% in the test on OVCAR-4 ovarian; 40.2% in the test with SK-OV-3 ovarian; 11.8% in the test with IGROV1 ovarian; -0.827% (active) in the test with OVCAR-3 ovarian. Besides, the growth is 20.7% in the test on HS 578T breast and -64.9% (active) in the test with NCI/ADR-RES ovarian.
